A number with no mark means an inactive call. Inconclusive results are not listed. The source made the active and inactive calls. Unless noted, calls follow the shape of the dose curve; as a rule, active = well fitted curve in the direction sought with a large enough effect in the repeat runs; inconclusive = weak or mixed curves; inactive = no such curve, though single readings can be large; an effect the other way counts as inactive or inconclusive.

The nature of test [1]: qHTS assay to identify small molecule antagonists of the estrogen related receptor (ERR) signaling pathway from Tox21 library - cell viability counter screen (AID 1224834). Also: nearly all actives have a fitted effect of over 30% in size. Summed up:
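Cytotoxicity of test substances is gauged in the same ERR cells used for the antagonist screen, after 17.5 h of compound treatment at 37 C, by CellTiter-Fluor fluorescence measured after 30 min.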
(In general: In qHTS, concentration-response curves come from the screen itself.)

The target in test [2] is Luciferin 4-monooxygenase (Photinus pyralis) (UniProt P08659). In words: qHTS assay to identify small molecule inhibitors of firefly luciferase (AID 1224835). Also: nearly all actives have a fitted effect of over 25% in size. In outline: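 Biochemical qHTS: compounds run as interplate titrations against purified firefly enzyme, with D-luciferin and ATP each at its KM concentration. Light output recorded by CCD imaging.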
Luciferin 4-monooxygenase (Photinus pyralis), sequence (P08659 whole entry, looked up): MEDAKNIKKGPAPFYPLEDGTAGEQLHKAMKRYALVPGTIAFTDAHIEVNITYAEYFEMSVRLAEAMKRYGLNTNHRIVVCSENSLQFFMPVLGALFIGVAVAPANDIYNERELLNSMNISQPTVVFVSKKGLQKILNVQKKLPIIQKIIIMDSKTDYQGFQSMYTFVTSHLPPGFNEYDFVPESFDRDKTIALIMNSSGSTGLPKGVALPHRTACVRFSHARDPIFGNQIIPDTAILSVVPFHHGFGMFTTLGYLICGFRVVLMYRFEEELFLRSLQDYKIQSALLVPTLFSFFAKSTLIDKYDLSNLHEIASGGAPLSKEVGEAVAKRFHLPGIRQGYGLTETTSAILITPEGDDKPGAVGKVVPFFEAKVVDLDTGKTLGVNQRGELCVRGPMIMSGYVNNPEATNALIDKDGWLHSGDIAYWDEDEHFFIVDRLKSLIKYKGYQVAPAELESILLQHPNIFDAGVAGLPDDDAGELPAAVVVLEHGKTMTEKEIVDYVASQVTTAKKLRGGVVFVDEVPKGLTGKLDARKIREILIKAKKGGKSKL
Test [3] can be described thus: qHTS assay to identify small molecule agonists of the constitutive androstane receptor (CAR) signaling pathway - cell viability counter screen (AID 1224836). Also: nearly all actives have a fitted effect of over 45% in size. In outline:
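23 h treatment, 37 C, 5% CO2. Cell line: HepG2 stably expressing hCAR with a CYP2B6-2.2kb construct. Co-treatment: PK11195, 0.75 uM final. Read-out: CellTiter-Fluor fluorescence intensity.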

Test [4] is described as follows: qHTS assay to identify small molecule antagonists of the constitutive androstane receptor (CAR) signaling pathway - cell viability counter screen (AID 1224837). Also: nearly all actives have a fitted effect of over 45% in size. Summed up: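 Multiplexed cytotoxicity read-out for the CAR antagonist screen: double-stable HepG2-CYP2B6-hCAR cells co-treated with 50 nM CITCO (final) and compound over 15 concentrations, incubated 23 hr, then assessed by CellTiter-Fluor fluorescence.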

A short description of test [5]: qHTS assay to identify small molecule antagonists of the estrogen related receptor signaling pathway with the pleiotropic PPARgamma coactivator (PGC) from Tox21 10K library - cell viability counter screen (AID 1224840; active = well fitted cell-killing curve with a large enough effect in the repeat runs, not every such curve was filed as active; also: nearly all actives have a fitted effect of over 40% in size). Summed up: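 Step one, plate 2,000 PGC/ERR cells per well; step two, incubate 6 h at 37 C/5% CO2; step three, pin-transfer compounds; step four, incubate 17.5 h; step five, add CellTiter-Fluor and read fluorescence after 30 min.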

Test [6] can be described thus: qHTS assay to identify small molecule agonists of the hypoxia (HIF-1) signaling pathway - cell viability counter screen (AID 1224844; calls by dose curve; also: nearly all actives have a fitted effect of over 50% in size). In outline:
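Tox21 10K compounds were added to HRE-bla ME-180 cells (0.5% dialyzed FBS) and incubated 17 hrs at 37C; ATP-based CellTiter-Glo luminescence then reported cell viability in the same wells.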

Test [7] can be described thus: qHTS assay to identify small molecule agonists of H2AX (AID 1224845; active = well fitted activation curve with a large enough effect in the signal ratio in the repeat runs, not every such curve was filed as active; the % refers to the signal ratio). Summed up: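 Wild-type CHO-K1 cells, plated overnight, exposed 3hr at 37C to 15 concentrations (0.76% DMSO final). Lysed, then HTRF anti-pH2AX (S139) cryptate and anti-H2AX-d2 antibodies, 24 hr room temperature; 665/620 nm emission read.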
The nature of test [8]: qHTS assay to identify small molecule agonists of the hypoxia (HIF-1) signaling pathway (AID 1224846; active = well fitted activation curve with a large enough effect in the signal ratio in the repeat runs, not every such curve was filed as active; the % refers to the signal ratio). Summed up:
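Steps: seed ME-180 HRE-bla cells (2,000/well, 0.5% dialyzed FBS); incubate 5 hrs at 37C; pin-transfer compounds or DMSO; incubate 17 hrs; add LiveBLAzer B/G substrate CCF4-AM; measure reporter activation by FRET.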

Test [9] is described as follows: qHTS RealTime-Glo MT Cell Viability Assay in HepG2 cells - 24 hour (AID 1224867). Also: nearly all actives have a fitted effect of over 50% in size. In outline: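 Viability was tracked continuously by NanoLuc luminescence from prosubstrate reduced by living HepG2 cells, at successive time points over 40 h of compound exposure. Cells with reagent were preincubated 5 h at 37 °C before compound addition.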
Test [10] is described as follows: qHTS RealTime-Glo MT Cell Viability Assay in HEK293 cells - 32 hour (AID 1224868). Also: top concentration of the series differs between compounds; nearly all actives have a fitted effect of over 50% in size. In outline:
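Viability tracked continuously by luminescence as live cells reduce a prosubstrate for NanoLuc; HEK293 cells preincubated 5 h, compound-treated at 37 C, and read at 0, 8, 16, 24, 32 and 40 h.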

A short description of test [11]: A CellTox Green Cytotoxicity Assay to monitor cytotoxicity in HEK293 cells - 0 hour (AID 1224869). Also: nearly all actives have a fitted effect of over 50% in size. Summed up:
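Cytotoxicity was tracked continuously in HEK293 cells by a DNA-binding dye excluded from viable cells. Compounds were transferred in DMSO 5 h after seeding; fluorescence was recorded at intervals up to 40 h.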

Test [12] in a line: qHTS assay to identify small molecule antagonists of the estrogen related receptor signaling pathway with the pleiotropic PPARgamma coactivator (PGC) from Tox21 10K library (AID 1224841; call rule not given here). In outline: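 Antagonism in this quantitative HTS is taken from loss of luciferase signal in PGC/ERR cells. Cells (2,000/well) are treated with compounds in DMSO after a 6 h settling period and read by One-Glo luminescence after 18 h.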

The nature of test [13]: qHTS assay to identify small molecule agonists of the estrogen related receptor signaling pathway with the pleiotropic PPARgamma coactivator (PGC) from Tox21 10K library (AID 1224842). Also: nearly all actives have a fitted effect of over 15% in size. In outline:
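PGC/ERR reporter cell line, 2,000 cells per well, incubated 6 h at 37 C before 23 nL compound in DMSO was added. After 18 h at 37 C, One-Glo luminescence read following 30 min at room temperature.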

The target in test [14] is Thyrotropin receptor (Homo sapiens) (UniProt P16473). In words: qHTS assay to identify small molecule agonists of the thyroid stimulating hormone receptor (TSHR) signaling pathway (AID 1224843; calls by dose curve; also: nearly all actives have a fitted effect of over 45% in size). Summed up: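 Steps: seed 800 TSHR-HEK293 cells per well; add test compound and hold 30 min at ambient temperature; dispense cAMP-d2 then anti-cAMP cryptate; incubate 1 h at ambient; measure fluorescence intensity.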
Thyrotropin receptor (Homo sapiens), sequence (P16473 whole entry, looked up): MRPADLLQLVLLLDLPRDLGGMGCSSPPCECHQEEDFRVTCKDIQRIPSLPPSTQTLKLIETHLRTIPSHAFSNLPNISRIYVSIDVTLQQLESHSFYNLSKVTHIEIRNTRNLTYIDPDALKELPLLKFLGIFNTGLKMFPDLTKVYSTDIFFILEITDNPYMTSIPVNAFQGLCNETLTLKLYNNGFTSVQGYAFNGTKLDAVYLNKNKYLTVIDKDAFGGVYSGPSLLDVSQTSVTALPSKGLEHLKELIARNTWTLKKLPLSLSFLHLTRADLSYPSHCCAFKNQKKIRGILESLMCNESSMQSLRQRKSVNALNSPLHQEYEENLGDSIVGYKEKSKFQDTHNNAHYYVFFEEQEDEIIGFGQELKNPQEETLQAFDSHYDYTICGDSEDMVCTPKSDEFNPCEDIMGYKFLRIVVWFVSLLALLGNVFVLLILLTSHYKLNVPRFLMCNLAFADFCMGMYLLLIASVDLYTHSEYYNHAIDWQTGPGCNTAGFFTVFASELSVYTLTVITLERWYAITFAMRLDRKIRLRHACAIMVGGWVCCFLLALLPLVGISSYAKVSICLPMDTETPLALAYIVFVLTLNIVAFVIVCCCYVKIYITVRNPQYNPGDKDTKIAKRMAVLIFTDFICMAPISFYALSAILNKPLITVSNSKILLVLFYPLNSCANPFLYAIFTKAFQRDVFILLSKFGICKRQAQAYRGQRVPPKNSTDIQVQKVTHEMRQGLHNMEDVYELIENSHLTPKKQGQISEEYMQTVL

The nature of test [15]: qHTS assay to identify small molecule agonists of H2AX - cell viability counter screen (AID 1224847; calls by dose curve; also: top concentration of the series differs between compounds; nearly all actives have a fitted effect of over 30% in size). Summed up:
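Compounds tested at 15 concentrations were incubated 3 hr at 37C with wild-type CHO-K1 cells; cellular ATP-based luminescence (CellTiter-Glo) indicated viability.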

Test [16] can be described thus: qHTS assay to identify small molecule antagonists of the estrogen related receptor (ERR) signaling pathway from Tox21 library (AID 1224848). Also: nearly all actives have a fitted effect of over 50% in size. In outline: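 Luminescent reporter read-out (ONE-Glo) from NTP's ERR cell line after 18 h treatment at 37 C with DMSO-dissolved Tox21 compounds; cells pre-plated 6 h beforehand at 2,000 per well.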
Test [17] is described as follows: qHTS assay to identify small molecule agonists of the estrogen related receptor (ERR) signaling pathway from Tox21 library (AID 1224849; calls by dose curve; also: nearly all actives have a fitted effect of over 15% in size). The note with it: ERR reporter cell line, ONE-Glo luciferase, 18 h; at 92.4 µM (top of the series) unless noted. In outline: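 Agonist signal is luciferase luminescence from an ERR reporter cell line treated 18 h at 37 C with DMSO-dissolved compounds, read 30 min after ONE-Glo addition at room temperature.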

In test [18] the target is Nuclear receptor subfamily 1 group I member 3 (Homo sapiens) (UniProt Q14994). In words: qHTS assay to identify small molecule antagonists of the constitutive androstane receptor (CAR) signaling pathway (AID 1224838). Also: nearly all actives have a fitted effect of over 40% in size. Summed up: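 Compounds were titrated across 15 concentrations onto HepG2 cells double-stably expressing hCAR and a CYP2B6-2.2kb reporter, together with 50 nM CITCO (final). After 24 h at 37 C, luciferase activity was measured by luminescence.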
Nuclear receptor subfamily 1 group I member 3 (Homo sapiens), sequence (Q14994 whole entry, looked up): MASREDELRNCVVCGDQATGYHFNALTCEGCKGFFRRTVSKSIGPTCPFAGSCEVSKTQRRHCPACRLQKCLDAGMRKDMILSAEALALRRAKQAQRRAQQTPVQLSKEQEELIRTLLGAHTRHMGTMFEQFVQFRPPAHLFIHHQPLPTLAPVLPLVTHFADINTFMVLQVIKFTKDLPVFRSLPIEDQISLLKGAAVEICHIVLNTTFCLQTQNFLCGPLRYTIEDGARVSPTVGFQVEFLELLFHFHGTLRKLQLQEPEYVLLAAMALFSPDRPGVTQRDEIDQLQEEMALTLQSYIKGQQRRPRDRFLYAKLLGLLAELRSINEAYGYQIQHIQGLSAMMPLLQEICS

For test [19] the target is unchanged. In words: qHTS assay to identify small molecule agonists of the constitutive androstane receptor (CAR) signaling pathway (AID 1224839). Also: nearly all actives have a fitted effect of over 15% in size. Also: potency is read from the fitted curve at half-maximal effect. In outline:
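Compounds tested at 15 concentrations on HepG2 cells stably harbouring hCAR and CYP2B6-2.2kb reporter constructs, co-treated with PK11195 (0.75 uM final), 24 h at 37 C; luminescent reporter signal quantified.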
% is scaled to controls: 0 for no effect and ±100 for the full control effect.

Take `CCCCCCCCSC(=O)Oc1cc(Cl)nnc1-c1ccccc1`: the Potency entry in test [1], in test [2], in test [3], in [4], in test [5] and in test [6] was “inactive” each time. The Potency entry in [9] and in [10] was “inactive” in each case. Moreover, the molecule was classed as inactive in [7], in test [8] and in test [11].
Take `CN(C)CCN(C)C`: the Potency entry in [1], in [2], in test [4], in test [5], in test [12] and in test [13] was “inactive” throughout. Moreover, the Potency result in [14], in test [6], in test [15], in test [16], in [9] and in test [10] was “inactive” in each case. Moreover, the molecule was classed as inactive in test [7], in test [8] and in test [11]. The activity change, positive = activation in [17] is 9.25%.
Turning to `CCNP(=S)(OC)O/C(C)=C/C(=O)OC(C)C` (stereo not given), the Potency entry in test [1], in test [2], in [4], in test [18], in test [5] and in [6] was “inactive” in each case. Besides, the Potency result in test [9] is “inactive”. Further, in test [19], the Potency is 27.3 µM (active). Also, the outcome in [7], in test [8] and in test [11] was inactive.
In the case of `CCOC(=O)c1ncn2c1CN(C)C(=O)c1c(I)cccc1-2`, the Potency result in test [1], in test [2], in [4], in [5], in [14] and in test [6] was “inactive” in each case. Besides, the Potency entry in test [15], in [9] and in test [10] was “inactive” each time. Further, the molecule was classed as inactive in test [7], in [8] and in test [11].
With `Oc1ccc(Cc2ccc(O)cc2)cc1`, the Potency entry in [1], in test [3], in test [4], in [18], in test [5] and in test [12] was “inactive” in each case. The Potency result in [13], in test [14], in test [6], in test [15], in test [16] and in [9] was “inactive” in each case. Moreover, in test [19], the Potency was 54.9 µM (active). For the same molecule, the outcome in test [7], in test [8] and in [11] was inactive. For the same molecule, the activity change, positive = activation in test [17] was 5.91%.
As for `C#CCOC(=O)/C=C(C)/C=C/CC(C)CCCC(C)C` (stereo not given), the Potency entry in [1], in test [3], in test [4], in test [18], in [19] and in test [5] was “inactive” each time. For the same molecule, the Potency result in test [12], in [13], in test [14], in [6], in [16] and in test [9] was “inactive” throughout. The Potency entry in test [10] is “inactive”. In addition, the outcome in [7], in test [8] and in [11] was inactive. For the same molecule, the activity change, positive = activation in test [17] is 0.281%.
As for `c1cncc([C@@H]2CCCCN2)c1`, the Potency entry in test [1], in test [2], in test [4], in [18], in test [19] and in [5] was “inactive” throughout. Also, the Potency entry in test [6], in test [15], in test [9] and in test [10] was “inactive” throughout. Moreover, the call in test [7], in test [8] and in test [11] was inactive.
Regarding `CCC(C)C(C)(COC(N)=O)COC(N)=O` (stereo not given), the Potency entry in [1], in [3], in [4], in test [18], in test [19] and in [5] was “inactive” throughout. The Potency entry in test [12], in [13], in test [14], in [6], in test [15] and in [16] was “inactive” in each case. Moreover, the Potency result in [9] and in test [10] was “inactive” throughout. Also, the molecule was called inactive in test [7], in test [8] and in [11]. Besides, in test [17], the activity change, positive = activation was 1.95% [at 42.5 µM].

Source of the values: PubChem BioAssay (Tox21).
